Most compounds without a hit are left out; they make up all but 19% or so of the library.
Shiga toxin inh: inhibitors of Shiga toxin in Vero cells; Vero cells, Shiga toxin protein synthesis inhibition reporter; inhibition, % at 38.7 µM; 290,000 compounds, 9.2% hits; AID 2315; in the data active = inhibition mostly above about 28%, no sharp cut-off; inactive = mostly below about 43%; also: 0% is about no effect
CHX counter: counter-screen for Shiga toxin inhibitors: cycloheximide protein synthesis inhibition; cell reporter, cycloheximide protein synthesis inhibition counterscreen; max response, %; 300,000 compounds, 12% hits; in the data active = max response mostly above about 13%, no sharp cut-off; inactive = mostly below about 14%; also: read at 38.3 µM for the half of the compounds with a filed dose; 0% is about no effect
AMA1 RON2 block: inhibitors of Plasmodium falciparum AMA1-RON2 interaction; AlphaScreen AMA1-biotinylated RON2 peptide binding; Potency, µM (series often up to 58.2 µM), without a hit: top-dose activity change, negative = inhibition, most hits filed as inhibitors; 360,000 compounds, 0.2% hits;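 also: potency is read from the fitted curve at half-maximal effect; 0% = vehicle wells and -100% = peptide control; nearly all actives have a fitted effect of over 45% in size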
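AMA1 (3D7) with his tag at 25 nM final met compounds first, then biotinylated RON2 peptide at 25 nM; detection used donor plus acceptor beads, 10 µg/mL apiece, read by AlphaScreen after 30 min at room temperature.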
SARS PLP yeast: inhibitors of SARS-CoV papain-like protease in yeast | S. cerevisiae expressing SARS-CoV PLpro, growth rescue | Potency, µM (doses to about 32.9 µM), inactives show at the highest dose activity, positive = growth rescue, hits mostly activators | 330,000 compounds, 0.19% hits; calls by dose curve; also: potency is read from the fitted curve at half-maximal effect; 0% is about no effect; nearly all actives have a fitted effect of over 55% in size
Pf growth 96h: P. falciparum growth inhibition at 96 hour, primary screen for plastid delayed-death inhibitors; Potency, µM (titrated, usually from 28.7 µM), without a hit: top-dose activity change, negative = inhibition, most hits filed as inhibitors; P. falciparum luciferase reporter growth, 96 h; 320,000 compounds, 6.9% hits; also: potency is read from the fitted curve at half-maximal effect; % is scaled to controls: 0 for no effect and ±100 for the full control effect
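Erythrocytes infected with luciferase-expressing P. falciparum were dispensed at 2% hematocrit and 0.05% parasitemia (final), then incubated with compounds 96 hours at 37 C in 5% CO2. Luminescence after detection reagent addition reported growth.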
Pf growth 48h: inhibits P. falciparum growth in the first generation, 48 h | 310,000 compounds, 5.9% hits | AID 504832 | P. falciparum luciferase growth in erythrocytes, 48 h | Potency, µM (titrated, usually from 28.7 µM), for the others: at the top dose activity change, negative = inhibition, hits mostly inhibitors; also: potency is read from the fitted curve at half-maximal effect; % is scaled to controls: 0 for no effect and ±100 for the full control effect
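Luminescence readout; reporter = integrated firefly luciferase in P. falciparum. RBC culture at 2% hematocrit, 0.1% parasitemia final, 37 C/5% CO2; decreased signal taken as growth inhibition.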
* hit, by the source's call; ? = inconclusive; . = no result given; + = active, no number; ! = not active in a repeat; [ ] = another dose, or the depositor's remark. Unless noted, calls follow the shape of the dose curve; as a rule, active = well fitted curve in the direction sought with a large enough effect; inconclusive = small, poorly fitted or top-dose-only effect, or another doubt; inactive = no such curve, though single readings can be large; an effect the other way counts as inactive or inconclusive.

SMILES	Shiga toxin inh	CHX counter	AMA1 RON2 block	SARS PLP yeast	Pf growth 96h	Pf growth 48h
CN(Cc1c(C(=O)N2CCCCCCC2)nc2ccc(Cl)cn12)C1CCOC1 (stereo not drawn)	-5	0	5%	-6%	-1%	-9%
Cc1cc(NC(=O)c2cc3n(n2)C(C(F)(F)F)CC(c2ccco2)N3)n(-c2ccccc2)n1 (stereo not drawn)	-12	-2	1%	1%	?	9.3µM*
CCn1c(C)c(CS(=O)(=O)c2ccccc2)[nH]c1=O	108	34*	1%	1%	17%	-5%
COC(=O)c1ccc(COc2ccc(Cl)cc2)o1	75*	20*	16%	0%	-8%	32%
CCOC(=O)[C@H](CCc1ccccc1)N[C@@H](C)C(=O)N1CCC[C@H]1C(=O)O	-18	-1	0%	-1%	6µM*!	-26%
CCN1CCN(Cc2ccc(NC(=O)c3ccc(C)c(NC(=O)c4ccnnc4)c3)cc2C(F)(F)F)CC1	-9	4	-9%	-1%	?	50%
CCC(=O)c1ccc(OCCn2cnc3ccccc32)cc1	8	12	-2%	-1%	?	-14%
CCOC(=O)C(CCc1ccccc1)NC(C)C(=O)N1Cc2cc(OC)c(OC)cc2CC1C(=O)O (stereo not drawn)	-5	-2	.	.	12µM*	?
COc1cc2[nH]c(=S)nc(NCc3ccc(Cl)cc3)c2cc1OC	18	5	94%	0%	?	12µM*
O=C1Nc2ccc(Cl)cc2C12Nc1ccccc1-c1nnc(SCc3ccccc3F)nc1O2 (stereo not drawn)	-48	28*	-7%	-48%	-14%	12%
CN(C)c1nc2sc3c(c2c(=O)n1C)CC(C)(C)OC3	44*	11*	13%	0%	28%	21%
CCC(=O)Oc1ccc(C(=O)Nc2ccc3c(c2)C(=O)N(C2CCCCC2)C3=O)cc1	-21	-6	1%	4%	10µM*	.
CC1(C)Cc2ccccc2C(c2cc3ccccc3oc2=O)=N1	1	-2	-2%	13%	?	8.3µM*
COc1ccc(Cn2c(=O)n(Cc3ccco3)c(=N)c3c4c(sc32)COC(C)(C)C4)cc1	-10	-3	-17%	-7%	13µM*	5.9µM*
CCOC(=O)c1c(NC(=O)CN2CCCCC2)sc(CN(C)C)c1-c1ccccc1	17	3	50%	0%	8%	1%
CCCn1c(=O)c(C(=O)Nc2ccccc2C)c(O)c2ccccc21	.	14*	37%	-8%	4%	62%
COc1cc(/C=N/N=C/c2cc(OC)c(O)c(OC)c2)cc(OC)c1O	-2	10	-12%	2%	4.1µM*	10µM*
O/N=C\c1ccc2noc(-c3ccc(Cl)cc3)c2c1	2	17	6%	1%	114%	24%
CCCCNC(=O)C1(C)CCN1C(=O)c1ccc(C)c(F)c1 (stereo not drawn)	.	.	0%	.	.	.
COC(=O)C1=C(c2cccc(OCc3ccccc3)c2)C[C@@H]2CC[C@H]1N2C	.	.	-5%	.	.	.
CCOc1ccc2ccccc2c1/C=N/NC(=O)c1ccncc1	1	-1	40%	-5%	-20%	14%
CN1COc2ccc3ccccc3c2C1	4	18*	66%	-3%	-1%	-37%
CC(C)(Oc1ccc(C2CCCc3ccccc32)cc1)C(=O)O (stereo not drawn)	.	.	.	.	-7%	-7%
CC(NC(=O)c1ccco1)C(=O)N1CCN(c2ccccc2)CC1 (stereo not drawn)	-21	-3	24%	1%	18%	-7%
COc1ccccc1NC(=O)c1ccc(COc2ccccc2OC)o1	-8	1	-17%	-9%	2%	3%
SMILES	Shiga toxin inh	CHX counter	AMA1 RON2 block	SARS PLP yeast	Pf growth 96h	Pf growth 48h
N/C(=N\OC(=O)CCC1CCCC1)c1ccccn1	65*	52*	8%	-105%	24%	100%
CCNC(=S)Nn1cnc2ccccc21	9	8	-3%	-4%	46%	156%
O=C1c2cccc3c(O)ccc(c23)C(=O)N1c1ccc(Cl)cc1	+	105*	43%	-3%	14%	.
Cc1ccc(O)c(-c2cc(-c3ccccc3[N+](=O)[O-])[nH]n2)c1	44*	20*	46%	-36%	189%	?
CC1CCCCN1C(=O)CSc1ccc(-c2ccc(F)cc2)nn1 (stereo not drawn)	41	19*	-5%	-5%	?	4%
CCOC(=O)C1=NNC(C(=O)OCC)C1c1ccccc1 (stereo not drawn)	.	.	0%	.	.	.

Source: PubChem
